Measurements reported in the supplement of paper PMC10849652.
About 8,800 targets were measured; listed, in parts, are those with a hit and a random draw of the rest. About 0.5% of all pairs of compound and target were hits.

Legend:
Test in all cases: log2 fold change, soluble protein after heating vs DMSO (PISA); higher = thermal stabilisation; K562 lysate, 10 uM; active = over 0.2 and 3.5 SD of the protein, either way, in both replicates (recomputed)
[1] = compound: CS(=O)(=O)CCNCc1ccc(-c2ccc3ncnc(Nc4ccc(OCc5cccc(F)c5)c(Cl)c4)c3c2)o1 [lapatinib]
How it was run: (§1)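 A 30 min treatment with 10 μM compound was applied to crude K562 extract at 1 mg/mL protein in PBS pH 7.4 with 1 mM MgCl2. Heating for 3 min spanned 48°C-58°C, after which aliquots were pooled, adjusted to 0.5% NP-40 at 4°C and spun at 21,000xg for 90 min. TMTpro 16plex LC-MS/MS of the supernatant, with channel sums equalised, gave values recorded as log-two fold change in thermal stability against solvent controls, from duplicates.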

[2] = compound: CS(=O)(=O)N1CCN(Cc2cc3nc(-c4cccc5[nH]ncc45)nc(N4CCOCC4)c3s2)CC1 [pictilisib]
How it was run: as §1

[3] = compound: C[C@@H](Oc1cc(-c2cnn(C3CCNCC3)c2)cnc1N)c1c(Cl)ccc(F)c1Cl [crizotinib]
How it was run: as §1

[4] = compound: C[C@H](C1=CC=C(C=C1)C(=O)NC2=C3C=CNC3=NC=C2)N
How it was run: as §1

[5] = compound: C[C@H](Nc1ncnc2nc[nH]c12)c1cc2cccc(Cl)c2c(=O)n1-c1ccccc1 [duvelisib]
How it was run: as §1

[6] = compound: Cc1cc(Nc2cc(CN3CCOCC3)c3nc(C)c(Cc4ccc(Cl)cc4F)n3n2)n[nH]1 [gandotinib]
How it was run: as §1

[7] = compound: Cc1cc(Nc2cc(N3CCN(C)CC3)nc(Sc3ccc(NC(=O)C4CC4)cc3)n2)n[nH]1 [tozasertib]
How it was run: as §1

[8] = compound: Cc1ccc(-n2nc(C(C)(C)C)cc2NC(=O)Nc2ccc(OCCN3CCOCC3)c3ccccc23)cc1 [doramapimod]
How it was run: as §1

[9] = compound: Cc1ccc(NC(=O)c2ccc(CN3CC[C@H](N(C)C)C3)c(C(F)(F)F)c2)cc1Nc1nccc(-c2cncnc2)n1 [bafetinib]
How it was run: as §1

[10] = compound: Cc1cccc(CC(=O)N2CCc3c2ccc(-c2cn(C)c4ncnc(N)c24)c3F)n1
How it was run: as §1

[11] = compound: Cc1cn(-c2cc(NC(=O)c3ccc(C)c(Nc4nccc(-c5cccnc5)n4)c3)cc(C(F)(F)F)c2)cn1 [nilotinib]
How it was run: as §1

[12] = compound: Cc1nc(Nc2n[nH]c3c2CN(C(=O)N[C@H](CN(C)C)c2ccccc2)C3(C)C)c2sccc2n1
How it was run: as §1

[13] = compound: Cc1nc(Nc2ncc(C(=O)Nc3c(C)cccc3Cl)s2)cc(N2CCN(CCO)CC2)n1 [dasatinib]
How it was run: as §1

[14] = compound: Cc1ncc(-c2ccnc(Nc3ccc(S(C)(=O)=O)cc3)n2)n1C(C)C
How it was run: as §1

[15] = compound: Cn1cc(-c2ccc3c(c2)CCN3C(=O)Cc2cccc(C(F)(F)F)c2)c2c(N)ncnc21
How it was run: as §1

[16] = compound: Cn1cc(CNCC2CCN(c3ncc(C(=O)NO)cn3)CC2)c2ccccc21 [quisinostat]
How it was run: as §1

[17] = compound: Cn1cncc1[C@@](N)(c1ccc(Cl)cc1)c1ccc2c(c1)c(-c1cccc(Cl)c1)cc(=O)n2C [tipifarnib]
How it was run: as §1

[18] = compound: NC(=O)Nc1cc(-c2cccc(F)c2)sc1C(=O)N[C@H]1CCCNC1
How it was run: as §1

[19] = compound: NC(=O)c1cnc(N[C@@H]2CCCC[C@@H]2N)nc1Nc1cccc(-n2nccn2)c1
How it was run: as §1

[20] = compound: NC1(c2ccc(-c3nc4ccn5c(=O)[nH]nc5c4cc3-c3ccccc3)cc2)CCC1
How it was run: as §1

Measured: log2 fold change

DICER1 (UniProt Q9UPY3)
Sequence of UniProt Q9UPY3 (Q9UPY3 whole entry, looked up): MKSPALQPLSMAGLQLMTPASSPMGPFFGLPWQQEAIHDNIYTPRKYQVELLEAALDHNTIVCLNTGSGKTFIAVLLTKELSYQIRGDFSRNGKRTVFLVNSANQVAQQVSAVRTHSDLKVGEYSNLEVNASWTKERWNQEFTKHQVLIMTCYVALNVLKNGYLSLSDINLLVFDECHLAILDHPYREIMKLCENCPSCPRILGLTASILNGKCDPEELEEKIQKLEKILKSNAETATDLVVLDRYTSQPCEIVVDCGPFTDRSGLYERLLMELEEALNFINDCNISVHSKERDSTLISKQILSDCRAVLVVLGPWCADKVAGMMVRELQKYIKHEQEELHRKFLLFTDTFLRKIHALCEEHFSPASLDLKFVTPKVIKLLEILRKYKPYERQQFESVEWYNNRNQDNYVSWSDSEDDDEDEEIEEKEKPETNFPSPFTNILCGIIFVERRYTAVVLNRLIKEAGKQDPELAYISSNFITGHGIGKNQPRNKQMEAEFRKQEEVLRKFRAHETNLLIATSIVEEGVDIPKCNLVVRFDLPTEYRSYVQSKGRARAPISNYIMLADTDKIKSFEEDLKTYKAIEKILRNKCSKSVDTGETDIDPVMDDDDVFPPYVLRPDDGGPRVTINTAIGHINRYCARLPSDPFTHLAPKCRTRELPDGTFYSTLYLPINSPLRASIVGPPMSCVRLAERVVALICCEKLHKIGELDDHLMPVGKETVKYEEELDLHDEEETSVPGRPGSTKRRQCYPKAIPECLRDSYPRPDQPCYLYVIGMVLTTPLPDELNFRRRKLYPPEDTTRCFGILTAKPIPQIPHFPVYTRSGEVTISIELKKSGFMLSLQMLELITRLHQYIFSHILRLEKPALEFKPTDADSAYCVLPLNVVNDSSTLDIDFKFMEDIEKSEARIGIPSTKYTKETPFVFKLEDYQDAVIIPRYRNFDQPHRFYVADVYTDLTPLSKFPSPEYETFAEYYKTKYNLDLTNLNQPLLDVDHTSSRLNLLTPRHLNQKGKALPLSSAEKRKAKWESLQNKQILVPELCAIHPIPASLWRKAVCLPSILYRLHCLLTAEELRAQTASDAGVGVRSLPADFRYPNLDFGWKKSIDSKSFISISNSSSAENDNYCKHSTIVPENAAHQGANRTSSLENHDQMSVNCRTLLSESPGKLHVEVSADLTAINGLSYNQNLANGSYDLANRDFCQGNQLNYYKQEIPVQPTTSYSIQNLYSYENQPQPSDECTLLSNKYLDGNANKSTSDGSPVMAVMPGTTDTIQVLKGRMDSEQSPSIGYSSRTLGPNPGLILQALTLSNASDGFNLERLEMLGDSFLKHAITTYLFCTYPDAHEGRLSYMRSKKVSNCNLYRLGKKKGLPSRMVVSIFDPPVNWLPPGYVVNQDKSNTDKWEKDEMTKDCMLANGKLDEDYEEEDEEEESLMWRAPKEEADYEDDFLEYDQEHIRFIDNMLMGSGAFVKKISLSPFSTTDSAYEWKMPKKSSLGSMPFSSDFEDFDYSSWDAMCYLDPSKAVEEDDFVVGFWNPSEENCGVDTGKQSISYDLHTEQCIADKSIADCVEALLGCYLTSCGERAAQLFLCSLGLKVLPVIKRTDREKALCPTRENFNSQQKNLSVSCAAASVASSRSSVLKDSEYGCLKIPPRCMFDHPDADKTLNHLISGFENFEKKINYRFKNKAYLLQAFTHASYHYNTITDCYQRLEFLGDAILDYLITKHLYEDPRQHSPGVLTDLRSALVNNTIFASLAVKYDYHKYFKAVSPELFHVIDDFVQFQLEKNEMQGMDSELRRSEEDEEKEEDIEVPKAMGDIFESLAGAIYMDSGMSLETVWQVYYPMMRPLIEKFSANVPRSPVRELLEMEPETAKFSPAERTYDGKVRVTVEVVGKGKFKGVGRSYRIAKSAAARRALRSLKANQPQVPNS
inactive: [1] -0.02 | [2] -0.071 | [3] -0.075 | [4] -0.075 | [5] -0.05 | [6] 0.02 | [7] 0.035 | [8] 0.039 | [9] -0.11 | [10] 0.084 | [11] 0.014 | [12] -0.014 | [13] -0.005 | [14] 0.045 | [15] -0.03 | [16] -0.072 | [17] 0 | [18] 0.051 | [19] 0.045 | [20] -0.068

CNP (UniProt P09543)
Sequence of UniProt P09543 (P09543 whole entry, looked up): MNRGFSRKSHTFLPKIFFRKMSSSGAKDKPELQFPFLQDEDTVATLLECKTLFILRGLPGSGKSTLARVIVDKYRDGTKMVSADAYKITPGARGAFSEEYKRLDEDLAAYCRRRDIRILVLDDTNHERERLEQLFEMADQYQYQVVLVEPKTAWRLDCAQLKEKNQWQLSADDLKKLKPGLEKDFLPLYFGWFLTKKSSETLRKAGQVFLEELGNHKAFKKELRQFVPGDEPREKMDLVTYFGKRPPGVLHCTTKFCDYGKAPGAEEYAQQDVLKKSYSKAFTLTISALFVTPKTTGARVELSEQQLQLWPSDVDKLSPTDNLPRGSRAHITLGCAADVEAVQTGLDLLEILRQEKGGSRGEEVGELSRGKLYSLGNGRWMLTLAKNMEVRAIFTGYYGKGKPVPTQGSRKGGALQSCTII
inactive: [1] 0.014 | [2] 0.015 | [3] -0.023 | [4] 0.002 | [5] -0.002 | [6] -0.047 | [7] 0.012 | [8] 0.039 | [9] -0.026 | [10] 0.022 | [11] 0.033 | [12] 0.023 | [13] -0.047 | [14] -0.007 | [15] 0.003 | [16] -0.028 | [17] -0.055 | [18] -0.009 | [19] -0.007 | [20] -0.009

DENND4A isoform 2 (UniProt Q7Z401)
inactive: [1] -0.034 | [2] 0.001 | [3] -0.038 | [4] -0.206 | [5] -0.067 | [6] 0.045 | [7] -0.027 | [8] -0.009 | [9] -0.064 | [10] 0.203 | [11] -0.02 | [12] -0.002 | [13] -0.008 | [14] 0.023 | [15] 0.008 | [16] -0.083 | [17] -0.017 | [18] 0.058 | [19] 0.042 | [20] 0.008

DES (UniProt P17661)
inactive: [1] -0.079 | [2] -0.03 | [3] -0.082 | [4] -0.301 | [5] 0.098 | [6] 0.13 | [7] -0.014 | [8] 0.047 | [9] -0.051 | [10] 0.121 | [11] 0.009 | [12] -0.04 | [13] -0.024 | [14] 0.004 | [15] -0.057 | [16] -0.162 | [17] -0.008 | [18] 0 | [19] 0.041 | [20] 0.034

CHURC1 isoform 2 (UniProt Q8WUH1)
Sequence of UniProt Q8WUH1 (Q8WUH1 whole entry, looked up): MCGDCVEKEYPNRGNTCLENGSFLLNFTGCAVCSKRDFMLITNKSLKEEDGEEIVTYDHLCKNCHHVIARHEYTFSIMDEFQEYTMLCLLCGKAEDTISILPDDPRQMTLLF
inactive: [1] 0.012 | [2] 0.043 | [3] -0.047 | [4] 0.026 | [5] 0.049 | [6] -0.014 | [7] -0.032 | [8] -0.01 | [9] -0.019 | [10] -0.001 | [11] 0.055 | [12] -0.029 | [13] 0.016 | [14] -0.09 | [15] -0.001 | [16] -0.074 | [17] 0.027 | [18] 0.018 | [19] -0.041 | [20] -0.083

DCP1A (UniProt Q9NPI6)
Sequence of UniProt Q9NPI6 (Q9NPI6 whole entry, looked up): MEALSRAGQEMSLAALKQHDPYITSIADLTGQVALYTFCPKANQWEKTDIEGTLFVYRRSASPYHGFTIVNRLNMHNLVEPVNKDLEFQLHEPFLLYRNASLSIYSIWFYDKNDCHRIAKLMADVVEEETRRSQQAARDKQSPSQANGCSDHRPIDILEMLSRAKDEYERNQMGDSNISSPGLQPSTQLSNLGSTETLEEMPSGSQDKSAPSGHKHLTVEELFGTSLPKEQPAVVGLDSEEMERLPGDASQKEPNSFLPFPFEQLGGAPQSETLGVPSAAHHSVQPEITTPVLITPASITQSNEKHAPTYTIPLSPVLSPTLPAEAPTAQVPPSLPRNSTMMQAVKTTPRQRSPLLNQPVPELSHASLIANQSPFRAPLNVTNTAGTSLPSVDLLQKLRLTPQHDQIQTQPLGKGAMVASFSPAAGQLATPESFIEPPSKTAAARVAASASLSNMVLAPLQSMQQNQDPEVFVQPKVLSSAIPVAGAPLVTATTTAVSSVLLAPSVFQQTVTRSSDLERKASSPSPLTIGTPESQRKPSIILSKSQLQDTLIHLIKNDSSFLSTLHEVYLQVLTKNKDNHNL
inactive: [1] -0.015 | [2] -0.015 | [3] -0.042 | [4] -0.008 | [5] 0.023 | [6] 0.003 | [7] -0.03 | [8] -0.031 | [9] 0.043 | [10] 0.089 | [11] 0.022 | [12] 0.117 | [13] -0.052 | [14] -0.023 | [15] -0.001 | [16] -0.042 | [17] 0.039 | [18] 0.008 | [19] -0.041 | [20] -0.03

DERA (UniProt Q9Y315)
inactive: [1] -0.002 | [2] -0.028 | [3] -0.015 | [5] -0.004 | [6] -0.072 | [7] -0.028 | [8] -0.001 | [9] 0.012 | [10] -0.132 | [11] 0.037 | [12] -0.027 | [13] 0.057 | [14] 0.006 | [15] -0.017 | [16] -0.008 | [17] 0.08 | [18] -0.017 | [19] -0.021 | [20] 0
active: [4] 0.732

CNDP2 (UniProt Q96KP4)
Sequence of UniProt Q96KP4 (Q96KP4 whole entry, looked up): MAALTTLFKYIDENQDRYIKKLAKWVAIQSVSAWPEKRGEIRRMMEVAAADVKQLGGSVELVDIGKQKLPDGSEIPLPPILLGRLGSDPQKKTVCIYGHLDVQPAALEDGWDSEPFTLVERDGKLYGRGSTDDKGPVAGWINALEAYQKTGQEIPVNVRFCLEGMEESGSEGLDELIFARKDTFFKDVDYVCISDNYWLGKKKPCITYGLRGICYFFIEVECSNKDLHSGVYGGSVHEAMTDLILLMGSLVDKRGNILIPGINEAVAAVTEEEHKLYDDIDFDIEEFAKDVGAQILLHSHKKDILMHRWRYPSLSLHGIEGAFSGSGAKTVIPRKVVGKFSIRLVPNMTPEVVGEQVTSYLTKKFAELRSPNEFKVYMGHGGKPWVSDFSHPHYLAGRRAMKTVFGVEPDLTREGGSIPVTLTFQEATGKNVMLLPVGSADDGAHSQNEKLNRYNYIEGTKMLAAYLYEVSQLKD
active: [4] -0.255 | [6] 0.244
inactive: [1] -0.021 | [2] -0.017 | [3] -0.008 | [5] 0.037 | [7] -0.062 | [8] 0.001 | [9] -0.002 | [10] 0.212 | [11] 0.039 | [12] -0.023 | [13] 0.017 | [14] 0.051 | [15] -0.05 | [16] -0.074 | [17] -0.008 | [18] 0.004 | [19] 0.013 | [20] -0.003

CSNK1A1 (UniProt P48729)
Sequence of UniProt P48729 (P48729 whole entry, looked up): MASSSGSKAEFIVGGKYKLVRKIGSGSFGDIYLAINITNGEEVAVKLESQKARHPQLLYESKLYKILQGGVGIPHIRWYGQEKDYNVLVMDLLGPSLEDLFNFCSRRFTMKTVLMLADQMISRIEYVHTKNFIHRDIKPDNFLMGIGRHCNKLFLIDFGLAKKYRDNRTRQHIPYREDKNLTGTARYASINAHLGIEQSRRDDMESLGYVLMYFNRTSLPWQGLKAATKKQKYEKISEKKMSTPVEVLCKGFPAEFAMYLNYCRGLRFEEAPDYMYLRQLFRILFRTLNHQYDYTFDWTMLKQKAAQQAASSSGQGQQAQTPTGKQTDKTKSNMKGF
inactive: [1] -0.099 | [2] 0.084 | [3] -0.049 | [4] 0.084 | [5] -0.034 | [6] -0.077 | [7] -0.068 | [8] 0.027 | [9] 0 | [10] -0.01 | [11] -0.04 | [12] 0.045 | [13] 0.088 | [14] 0.123 | [15] -0.039 | [16] -0.04 | [17] -0.019 | [18] 0.197 | [19] 0.018 | [20] -0.07

CUEDC2 (UniProt Q9H467)
inactive: [1] 0.018 | [2] -0.119 | [3] 0.001 | [5] -0.009 | [6] -0.026 | [7] -0.055 | [8] 0.022 | [9] -0.073 | [10] -0.082 | [11] -0.038 | [12] 0.055 | [13] 0.015 | [14] 0.028 | [15] 0.009 | [16] -0.046 | [17] 0.009 | [18] -0.012 | [19] -0.021 | [20] 0.016
active: [4] 0.528

DHCR7 (UniProt Q9UBM7)
Sequence of UniProt Q9UBM7 (Q9UBM7 whole entry, looked up): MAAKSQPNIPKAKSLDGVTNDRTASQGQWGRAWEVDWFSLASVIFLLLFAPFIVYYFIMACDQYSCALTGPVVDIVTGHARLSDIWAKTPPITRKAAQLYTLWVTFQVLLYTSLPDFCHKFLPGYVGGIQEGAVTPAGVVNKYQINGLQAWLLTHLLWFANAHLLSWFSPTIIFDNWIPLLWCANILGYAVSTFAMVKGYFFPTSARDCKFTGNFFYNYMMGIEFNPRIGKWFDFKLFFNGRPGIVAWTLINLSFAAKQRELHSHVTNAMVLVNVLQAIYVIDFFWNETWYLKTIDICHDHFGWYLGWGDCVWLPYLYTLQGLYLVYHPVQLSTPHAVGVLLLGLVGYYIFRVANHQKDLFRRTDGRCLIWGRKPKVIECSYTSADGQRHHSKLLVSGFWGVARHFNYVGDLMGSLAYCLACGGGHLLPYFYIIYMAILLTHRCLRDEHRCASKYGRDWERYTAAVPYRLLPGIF
active: [6] -0.215
inactive: [1] -0.092 | [2] -0.039 | [3] -0.103 | [4] -0.024 | [5] 0.067 | [7] -0.01 | [8] 0.002 | [9] 0.024 | [10] 0.013 | [11] -0.013 | [12] 0.016 | [13] 0.011 | [14] 0 | [15] 0.013 | [16] 0.234 | [17] 0.015 | [18] 0.029 | [19] 0.008 | [20] 0.047

CSTB (UniProt P04080)
inactive: [1] 0.05 | [2] 0.003 | [3] -0.059 | [4] -0.235 | [5] 0.025 | [6] 0.147 | [7] -0.01 | [8] 0.107 | [9] 0.012 | [10] 0.104 | [11] 0.057 | [12] 0.009 | [13] -0.017 | [14] 0.079 | [15] -0.022 | [16] -0.206 | [17] -0.008 | [18] -0.004 | [19] -0.055 | [20] -0.005

CTNNBL1 (UniProt Q8WYA6)
inactive: [1] 0 | [2] -0.011 | [3] -0.032 | [4] 0.015 | [5] 0 | [6] -0.058 | [7] 0.033 | [8] 0.058 | [9] -0.103 | [10] 0.043 | [11] -0.034 | [12] 0.02 | [13] 0.025 | [14] -0.013 | [15] -0.065 | [16] -0.008 | [17] -0.019 | [18] 0.02 | [19] 0.011 | [20] -0.138

CSDE1 isoform 4 (UniProt O75534)
inactive: [1] 0.001 | [2] -0.004 | [3] -0.006 | [4] 0.041 | [5] -0.015 | [6] -0.095 | [7] 0.003 | [8] 0.005 | [9] -0.021 | [10] -0.017 | [11] 0.01 | [12] -0.018 | [13] -0.012 | [14] 0.001 | [15] 0.048 | [16] 0.014 | [17] 0.012 | [18] 0.041 | [19] -0.009 | [20] -0.016

DPH5 isoform 5 (UniProt Q9H2P9)
Sequence of UniProt Q9H2P9 (Q9H2P9 whole entry, looked up): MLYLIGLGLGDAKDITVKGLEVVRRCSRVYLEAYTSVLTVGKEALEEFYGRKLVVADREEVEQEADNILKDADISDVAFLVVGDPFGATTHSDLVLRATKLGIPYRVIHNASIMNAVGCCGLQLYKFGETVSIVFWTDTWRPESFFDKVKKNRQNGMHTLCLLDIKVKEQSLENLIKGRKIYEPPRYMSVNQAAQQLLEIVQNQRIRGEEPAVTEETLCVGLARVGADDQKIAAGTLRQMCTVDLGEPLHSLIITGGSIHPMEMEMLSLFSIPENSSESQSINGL
active: [6] 0.495 | [13] 0.418 | [20] 0.377
inactive: [1] 0.009 | [2] 0.025 | [3] 0.126 | [4] -0.019 | [5] 0.128 | [7] 0.005 | [8] -0.024 | [9] 0.143 | [10] 0.101 | [11] -0.01 | [12] 0.289 | [14] 0.009 | [15] 0.062 | [16] 0.003 | [17] 0.017 | [18] -0.048 | [19] -0.025

CXorf38 (UniProt Q8TB03)
Sequence of UniProt Q8TB03 (Q8TB03 whole entry, looked up): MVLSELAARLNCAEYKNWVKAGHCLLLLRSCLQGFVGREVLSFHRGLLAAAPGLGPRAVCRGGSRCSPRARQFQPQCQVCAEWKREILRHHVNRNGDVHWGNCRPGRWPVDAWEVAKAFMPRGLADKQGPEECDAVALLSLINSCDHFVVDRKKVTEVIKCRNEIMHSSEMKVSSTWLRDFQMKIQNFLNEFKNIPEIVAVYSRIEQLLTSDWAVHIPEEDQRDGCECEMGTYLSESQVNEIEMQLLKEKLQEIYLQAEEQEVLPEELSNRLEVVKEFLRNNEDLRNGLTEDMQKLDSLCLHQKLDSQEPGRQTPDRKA
inactive: [1] -0.05 | [2] -0.017 | [3] -0.019 | [4] -0.039 | [5] 0.013 | [6] 0.037 | [7] 0.037 | [8] 0.013 | [9] -0.018 | [10] -0.033 | [11] 0.029 | [12] 0.013 | [13] -0.04 | [14] 0.053 | [15] -0.034 | [16] 0.004 | [17] 0.002 | [18] 0.006 | [19] 0.049 | [20] 0.009
